Active and inactive are the calls of the source.
What was measured:
[1] = system: Plasmodium falciparum Sir2 (PF13_0152, Sir2A); experiment: pfSir2 binders on small-molecule microarrays, primary screen, biochemical, small-molecule microarray, 635 nm fluorescence (AID 1098); conditions: small-molecule microarray binding, fluorescence 635 nm; higher = more signal;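 further: score merges spot fluorescence intensity with its signal-to-noise ratio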
[2] = small-molecule microarray binders of probe aDKK1, primary screen, biochemical, biotinylated probe, 635/667 nm fluorescence (AID 1099); conditions: higher = more signal;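 further: score merges 667nm spot fluorescence with signal to noise across triplicate slides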
[3] = small-molecule microarray binders of probe aCHRDL2, primary screen, biochemical, biotinylated probe, 635/667 nm fluorescence (AID 1100); conditions: higher = more signal
[4] = splicing luciferase reporter signal modulators, primary screen, spliceosome inhibition project, cell-based, HEK293, splice +/- reporter (AID 1101); conditions: luminescence, 24 h, higher = more signal, called active from +8 up or from −8 down;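 further: HEK293 cells carrying a splicing-competent luciferase reporter gene; test concentration not given here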
[5] = target: Fibroblast growth factor 10 (Homo sapiens) (UniProt O15520); experiment: FGF10 binders on small-molecule microarrays, primary screen, biochemical, small-molecule microarray, 635 nm fluorescence (AID 1102); conditions: FGF10 binding, fluorescence 635 nm, higher = more signal
[6] = system: glycogen synthase kinase-3 (GSK3A per assay name; protocol says GSK3B); experiment: GSK3 binders on small-molecule microarrays, primary screen, biochemical, small-molecule microarray, 635 nm fluorescence, GSK3A (AID 1103); conditions: small-molecule microarray binding, fluorescence 635 nm; higher = more signal; further: the record names both GSK3A and GSK3B
[7] = target: Epidermal growth factor receptor (Homo sapiens) (UniProt P00533); experiment: EGFR binders on small-molecule microarrays, primary screen, biochemical, small-molecule microarray, 635 nm fluorescence (AID 1104); conditions: EGFR binding, higher = more signal;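 further: score merges 667 nm emission intensity with spot signal to noise over triplicate slides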
[8] = target: Follistatin-related protein 3 (Homo sapiens) (UniProt O95633); experiment: FSTL3 binders on small-molecule microarrays, primary screen, biochemical, small-molecule microarray, 635 nm fluorescence (AID 1105); conditions: FSTL3 binding, higher = more signal;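 further: score merges emission near 667 nm and signal to noise per printed spot across three slides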
[9] = target: Dickkopf-related protein 1 (Homo sapiens) (UniProt O94907); experiment: DKK1 binders on small-molecule microarrays, primary screen, biochemical, small-molecule microarray, 635 nm fluorescence scan (AID 1106); conditions: DKK1 binding, higher = more signal;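 further: score merges emission near 667 nm with signal to noise over three replicate slides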
[10] = system: Inhibin beta A chain (activin A); experiment: INHBA (activin A) binders on microarrays, primary screen, biochemical, small-molecule microarray, 635 nm fluorescence scan (AID 1107); conditions: small-molecule microarray binding, higher = more signal;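 further: mouse activin A protein probed at 4.33 µg/mL on printed slides; score merges bound-protein fluorescence near 667 nm with spot signal-to-noise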
[11] = system: Human papillomavirus type 1a protein E7 (residues 44-93); experiment: HPV1a E7 fragment binders on microarrays, primary screen, biochemical, small-molecule microarray, residues 44-93, 635 nm fluorescence (AID 1108); conditions: small-molecule microarray binding, fluorescence 635 nm; higher = more signal;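 further: E7 fragment applied at 1 µg/mL in TBST for 1 h at 4 C; score combines spot fluorescence with its signal to noise ratio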
[12] = modulators of HCV replicon luciferase signal, primary screen, HCV replication inhibitor project, Huh7 cells, luciferase reporter (AID 1109); conditions: 48 h, higher = more signal;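 further: huh7 hepatoma cells harbouring a luciferase neomycin HCV replicon reporter; luciferase luminescence as measure of HCV replicon replication; test concentration not given here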
[13] = target: Left-right determination factor 2 (Homo sapiens) (UniProt O00292); experiment: LEFTY2 binders on small-molecule microarrays, primary screen, biochemical, small-molecule microarray, 635 nm fluorescence scan (AID 1110); conditions: LEFTY2 binding, higher = more signal
[14] = target: Calmodulin-1 (Homo sapiens) (UniProt P0DP23); experiment: CALM1 binders on microarrays, EGTA buffer, profiling panel, biochemical, small-molecule microarray, Cy5-labelled CALM1 (AID 1111); conditions: Cy5-CALM1 binding fluorescence, higher = more signal;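 further: labelled calmodulin applied in Tris saline Tween buffer holding calcium plus EGTA and DTT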
[15] = target: Calmodulin-1 (Homo sapiens) (UniProt P0DP23); experiment: calcium-bound CALM1 binders on microarrays, profiling panel, artefact control for SMM control-protein annotation, biochemical, small-molecule microarray, Cy5-labelled CALM1, plus calcium (AID 1112); conditions: Cy5-CALM1 binding fluorescence, higher = more signal;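 further: score merges spot fluorescence with signal to noise from triplicate slides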
[16] = small-molecule microarray binders of probe aWnt5a, primary screen, biochemical, biotinylated probe, 635/667 nm fluorescence (AID 1113); conditions: higher = more signal;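 further: score merges 667 nm fluorescence intensity with signal-to-noise per printed feature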
[17] = small-molecule microarray binders of probe aShh, primary screen, biochemical, biotinylated probe, 635/667 nm fluorescence (AID 1114); conditions: higher = more signal;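 further: probe is biotin-labelled aShh protein from a stem cell growth factor screen; measures binding of labelled protein to compounds printed on the slide; score merges feature fluorescence at 667 nm with signal-to-noise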
[18] = small-molecule microarray binders of probe aNog, primary screen, biochemical, biotinylated probe, 635/667 nm fluorescence (AID 1115); conditions: higher = more signal;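 further: probe is biotinylated aNog protein used at 0.15 µg/mL for 1 h at 4 C; z-score combines 667 nm fluorescence of each spot with its signal to noise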
[19] = target: Torsin-1A-interacting protein 1 (Homo sapiens) (UniProt Q5JTV8); experiment: LAP1 binders from COS7 cell lysate, primary screen, small-molecule microarray, 635/667 nm fluorescence (AID 1116); conditions: COS7-hLAP1 lysate binding, 635 nm fluorescence, higher = more signal
[20] = target: Alpha-bungarotoxin (Bungarus multicinctus) (UniProt P60615); experiment: alpha-bungarotoxin binders on microarray, profiling panel, artefact control for SMM control protein annotation, biochemical, small-molecule microarray, Alexa647 label, 635/667 nm fluorescence (AID 1117); conditions: alpha-BTX-A647 binding fluorescence, higher = more signal
Alpha-bungarotoxin (Bungarus multicinctus), sequence (P60615 whole entry, looked up): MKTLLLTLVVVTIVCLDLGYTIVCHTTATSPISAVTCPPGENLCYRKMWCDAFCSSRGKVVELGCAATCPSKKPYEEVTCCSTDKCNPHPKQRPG

Fibroblast growth factor 10 (Homo sapiens), sequence (O15520 whole entry, looked up): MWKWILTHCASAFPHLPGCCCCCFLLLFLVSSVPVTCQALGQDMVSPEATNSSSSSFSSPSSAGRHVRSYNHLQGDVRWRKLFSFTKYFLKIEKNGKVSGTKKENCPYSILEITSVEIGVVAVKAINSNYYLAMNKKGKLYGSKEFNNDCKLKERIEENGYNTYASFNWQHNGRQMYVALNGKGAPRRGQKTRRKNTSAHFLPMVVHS
Epidermal growth factor receptor (Homo sapiens), sequence (P00533 whole entry, looked up): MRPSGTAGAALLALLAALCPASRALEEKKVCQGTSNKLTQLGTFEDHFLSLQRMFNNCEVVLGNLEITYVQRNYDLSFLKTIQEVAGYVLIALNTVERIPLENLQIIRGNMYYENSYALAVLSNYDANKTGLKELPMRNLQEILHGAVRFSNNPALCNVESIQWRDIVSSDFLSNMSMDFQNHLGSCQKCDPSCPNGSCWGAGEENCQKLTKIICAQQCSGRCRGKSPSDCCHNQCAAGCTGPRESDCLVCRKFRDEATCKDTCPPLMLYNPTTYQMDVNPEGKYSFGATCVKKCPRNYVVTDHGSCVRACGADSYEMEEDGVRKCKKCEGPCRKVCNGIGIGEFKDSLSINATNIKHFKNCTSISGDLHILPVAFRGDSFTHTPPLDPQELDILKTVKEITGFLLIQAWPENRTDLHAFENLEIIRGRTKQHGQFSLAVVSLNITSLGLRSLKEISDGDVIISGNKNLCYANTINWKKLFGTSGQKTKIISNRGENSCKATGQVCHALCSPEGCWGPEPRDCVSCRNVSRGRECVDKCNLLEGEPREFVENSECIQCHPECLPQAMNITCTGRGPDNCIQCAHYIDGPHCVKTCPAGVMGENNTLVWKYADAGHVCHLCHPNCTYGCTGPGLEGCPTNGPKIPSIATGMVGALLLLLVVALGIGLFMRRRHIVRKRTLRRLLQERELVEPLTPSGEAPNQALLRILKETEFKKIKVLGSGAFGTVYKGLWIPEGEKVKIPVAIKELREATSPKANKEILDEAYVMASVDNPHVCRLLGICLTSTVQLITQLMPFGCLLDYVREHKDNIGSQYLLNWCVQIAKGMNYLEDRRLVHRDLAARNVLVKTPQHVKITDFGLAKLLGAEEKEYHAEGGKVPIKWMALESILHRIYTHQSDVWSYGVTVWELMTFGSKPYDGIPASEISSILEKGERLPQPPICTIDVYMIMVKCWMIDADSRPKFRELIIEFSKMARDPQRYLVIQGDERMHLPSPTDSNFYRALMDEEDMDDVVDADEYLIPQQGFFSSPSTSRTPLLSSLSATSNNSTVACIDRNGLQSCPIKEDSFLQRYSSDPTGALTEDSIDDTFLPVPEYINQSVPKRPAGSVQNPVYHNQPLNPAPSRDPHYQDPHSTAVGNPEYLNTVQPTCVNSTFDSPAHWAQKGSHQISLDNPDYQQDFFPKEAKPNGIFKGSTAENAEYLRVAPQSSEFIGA
Left-right determination factor 2 (Homo sapiens), sequence (O00292 whole entry, looked up): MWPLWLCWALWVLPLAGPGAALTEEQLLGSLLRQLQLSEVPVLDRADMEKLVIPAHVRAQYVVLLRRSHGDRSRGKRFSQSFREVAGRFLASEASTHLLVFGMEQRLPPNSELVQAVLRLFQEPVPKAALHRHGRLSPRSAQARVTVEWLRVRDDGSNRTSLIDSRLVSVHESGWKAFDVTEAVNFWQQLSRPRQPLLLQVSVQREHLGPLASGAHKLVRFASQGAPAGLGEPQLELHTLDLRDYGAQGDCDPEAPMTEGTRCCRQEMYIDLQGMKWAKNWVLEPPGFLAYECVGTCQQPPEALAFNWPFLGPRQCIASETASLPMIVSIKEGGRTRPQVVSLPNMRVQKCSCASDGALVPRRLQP
Torsin-1A-interacting protein 1 (Homo sapiens), sequence (Q5JTV8 whole entry, looked up): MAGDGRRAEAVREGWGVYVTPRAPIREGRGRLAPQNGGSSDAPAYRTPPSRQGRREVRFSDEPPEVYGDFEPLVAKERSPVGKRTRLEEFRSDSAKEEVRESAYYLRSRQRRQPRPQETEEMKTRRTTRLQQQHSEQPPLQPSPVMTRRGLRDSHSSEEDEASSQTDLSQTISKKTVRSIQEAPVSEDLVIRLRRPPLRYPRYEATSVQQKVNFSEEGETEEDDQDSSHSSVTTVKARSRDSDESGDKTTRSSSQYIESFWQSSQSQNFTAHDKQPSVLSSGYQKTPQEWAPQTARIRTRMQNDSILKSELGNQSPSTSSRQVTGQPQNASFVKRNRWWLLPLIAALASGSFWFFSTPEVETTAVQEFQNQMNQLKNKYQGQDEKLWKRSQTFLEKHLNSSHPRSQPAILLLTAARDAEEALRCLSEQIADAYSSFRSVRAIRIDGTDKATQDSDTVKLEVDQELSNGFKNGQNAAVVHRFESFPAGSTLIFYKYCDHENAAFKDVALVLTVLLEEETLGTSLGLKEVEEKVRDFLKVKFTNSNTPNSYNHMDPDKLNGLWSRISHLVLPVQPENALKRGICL
Follistatin-related protein 3 (Homo sapiens), sequence (O95633 whole entry, looked up): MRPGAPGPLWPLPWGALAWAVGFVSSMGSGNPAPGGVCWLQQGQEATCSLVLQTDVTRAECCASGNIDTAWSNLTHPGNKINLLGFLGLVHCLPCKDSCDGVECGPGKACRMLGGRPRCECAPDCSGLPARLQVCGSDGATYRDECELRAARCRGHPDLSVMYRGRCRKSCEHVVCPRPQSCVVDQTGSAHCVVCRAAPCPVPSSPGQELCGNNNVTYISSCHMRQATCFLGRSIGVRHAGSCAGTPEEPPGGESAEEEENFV
Dickkopf-related protein 1 (Homo sapiens), sequence (O94907 whole entry, looked up): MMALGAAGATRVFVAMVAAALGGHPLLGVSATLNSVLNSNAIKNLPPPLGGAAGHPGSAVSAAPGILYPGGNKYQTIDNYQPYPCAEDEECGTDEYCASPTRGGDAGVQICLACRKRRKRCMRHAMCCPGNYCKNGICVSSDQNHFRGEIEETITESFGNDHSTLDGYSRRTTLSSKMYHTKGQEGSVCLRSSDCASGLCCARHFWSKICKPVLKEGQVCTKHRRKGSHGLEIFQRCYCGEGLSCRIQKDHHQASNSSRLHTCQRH

| Compound | composite z-score [1] | composite z-score [2] | composite z-score [3] | z-score [4] | composite z-score [5] | composite z-score [6] | composite z-score [7] | composite z-score [8] | composite z-score [9] | composite z-score [10] | composite z-score [11] | z-score [12] | composite z-score [13] | composite z-score [14] | composite z-score [15] | composite z-score [16] | composite z-score [17] | composite z-score [18] | composite z-score [19] | composite z-score [20] |
| --- | --- | --- | --- | --- | --- | --- | --- | --- | --- | --- | --- | --- | --- | --- | --- | --- | --- | --- | --- | --- |
| CC(C)CNC(=O)[C@@]1(Cc2ccccc2I)c2ccccc2C(=O)N(C2CCCCC2)[C@H]1c1ccc(CO)cc1 | 1.53 | 0.778 | 1.02 | 1.14 (inactive) | 0.51 | -0.218 | -0.272 | 0.248 | -0.271 | 0.504 | 0.63 | -1.62 | -0.294 | 0.424 | 0.349 | 0.0477 | 0.199 | -0.237 | 0.961 | 3 |
| CCCC[C@@H]1C[C@H]1[C@@H](NC(=O)c1ccccc1)c1ccc(C(=O)OC)cc1 | 0.798 | 0.393 | 1.18 | -2.47 (inactive) | -0.358 | -0.534 | -1.38 | -0.668 | -1.57 | 1.19 | -0.541 | -1.15 | -1.9 | 0.155 | 0.685 | -0.0236 | -0.0849 | -1.02 | -0.679 | -0.0885 |
| COC(=O)[C@@]1(Cc2ccc(OC)cc2)[C@H]2c3cc(C(=O)N(C)C)n(C)c3C[C@H]2CN1C(=O)c1ccccc1 | 0.843 | 0.928 | 1.28 | -1.96 (inactive) | 0.924 | 0.789 | 0.534 | 1.33 | -0.105 | 0.511 | 1.45 | -2.62 | -0.239 | 2.01 | 0.749 | 0.0337 | 0.527 | 2.11 | 1.15 | 0.696 |
| CN1C(=O)C2C=CC(C(O)c3ccccc3)N(N(c3ccccc3)c3ccccc3)C2C1=O (stereo not given) | 1.59 | 0.629 | 0.632 | 0.597 (inactive) | -0.113 | -0.372 | 0.142 | 0.455 | 0.254 | 1.07 | -0.364 | -0.442 | 0.618 | -0.315 | -0.717 | 0.0181 | -0.0904 | 0.235 | 0.911 | 0.514 |
| CC(C)[Si]1(C(C)C)O[C@@H](c2ccccc2)c2cc(-c3ccc(-c4ccc(Cl)c(Cl)c4)o3)nc(-c3ccccc3)c21 | 0.735 | 0.0699 | 0.234 | 0.115 (inactive) | 0.353 | -0.514 | 0.0831 | 0.0331 | -0.172 | 0.756 | -0.342 | -1.55 | -0.115 | 0.487 | 0.0017 | -0.137 | -0.138 | 0.15 | -0.101 | 0.575 |
